These results are taken from PubChem BioAssay AID1851 (National Center for Advancing Translational Sciences (NCATS), 2009).

The whole screen tested about 16,000 compounds, of which about 5,700 (36%) were called active. Inconclusive results (about 24%) are left out. This is one part of the list. Values without a mark were called inactive. The call rests on the fitted dose curve; in most records, active means well fitted curve in the direction sought with a large enough effect; inconclusive means small, poorly fitted or top-dose-only effect, or effect the other way; inactive means no such curve, though single readings can be large or run the other way.
On the % scale 0 is the no-effect control and ±100 the full control effect.

In this assay the target is Cytochrome P450 1A2 (Homo sapiens) (UniProt P05177). Kind of assay: Cytochrome panel assay with activity outcomes. To be noted: recombinant CYP, pro-luciferin dealkylation, luminescence, p450-cyp1a2; series mostly up to 57.1 µM.
Sequence of Cytochrome P450 1A2 (Homo sapiens) (P05177 whole entry, looked up): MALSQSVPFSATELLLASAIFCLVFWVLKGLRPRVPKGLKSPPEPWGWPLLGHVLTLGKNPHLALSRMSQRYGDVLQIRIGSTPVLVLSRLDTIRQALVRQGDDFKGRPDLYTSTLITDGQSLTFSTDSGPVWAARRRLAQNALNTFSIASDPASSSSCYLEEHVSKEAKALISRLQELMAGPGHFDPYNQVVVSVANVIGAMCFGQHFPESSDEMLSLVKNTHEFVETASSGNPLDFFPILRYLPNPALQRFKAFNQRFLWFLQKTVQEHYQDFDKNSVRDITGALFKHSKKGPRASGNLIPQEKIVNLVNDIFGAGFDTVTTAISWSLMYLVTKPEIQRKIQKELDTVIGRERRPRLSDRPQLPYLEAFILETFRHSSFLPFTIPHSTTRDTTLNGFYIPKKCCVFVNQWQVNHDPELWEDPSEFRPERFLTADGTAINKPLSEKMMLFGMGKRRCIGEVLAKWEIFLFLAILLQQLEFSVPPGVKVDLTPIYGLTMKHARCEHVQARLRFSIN
As to `CN(C)CCCN1c2ccc3ccccc3c2Sc2cccc(Cl)c21`, the AC50 is 1 µM (active).
Consider `O=C(Oc1ccccc1)N1CCC2(CC1)CCN(c1ccccc1)CC2`, for which the AC50 result is “inactive”.
Consider `Cc1cc(Cl)nc2ccc(Cc3ccc4nc(Cl)cc(C)c4c3)cc12`, for which the activity, negative = inhibition is -13.2% [at 2.29 µM].
For `COC(=O)Cn1cnc(=O)c(C#N)c1/C=C/N(C)C`, the AC50 result was “inactive”.
As to `CC(=O)NCCNc1nc(-c2ccc(N(C)C)cc2)nc2ccccc12`, the AC50 is 3.16 µM (active).
On to `COc1ccc(C2C(C(=O)N3CCN(C)CC3)c3ccccc3C(=O)N2C2CCCCC2)cc1` (stereo not drawn), for which the AC50 entry was “inactive”.
As to `Cn1c(=O)c(-c2cccc(Cl)c2)nc2cncnc21`, the AC50 is 0.501 µM (active).
Same read-out and setting: then `C=CCN=C1CC(C)(C)CC(=O)/C1=C(\O)c1ccccc1`, with “inactive”.
In the case of `N#C/C(=C(/O)CN1CCCCC1)c1nc(-c2ccc(Cl)cc2)cs1`, the AC50 is 6.31 µM (active).
On to `Cc1ccc(NC2=NC(c3ccccc3)n3c(nc(C)cc3=O)N2)c(C)c1` (stereo not drawn), for which the AC50 entry is “inactive”.
On the same count and under the same terms, then `COc1cc(-c2ccc(N=Nc3ccc4c(S(=O)(=O)O)cc(S(=O)(=O)O)c(N)c4c3O)c(OC)c2)ccc1N=Nc1ccc2c(S(=O)(=O)O)cc(S(=O)(=O)O)c(N)c2c1O`, with 12.6 µM (active).
Regarding `C=CC1=C(C(=O)O)N2C(=O)[C@@H](NC(=O)/C(=N\OCC(=O)O)c3csc(N)n3)[C@@H]2SC1`, the AC50 entry is “inactive”.
Regarding `O=C(Oc1ccccc1)N1CCC2(CC1)CN(c1ccncc1)C2`, the AC50 entry is “inactive”.
Same read-out and setting: with `CCCCCCCCCCCC1=C(O)C(=O)C=C(O)C1=O` the entry was “inactive”.
For the compound `O=C(O)CC(O)C(=O)O` (stereo not drawn), the AC50 entry was “inactive”.
As for `CC(=O)Nc1cc(C(F)(F)F)ccc1Oc1cccc(Br)c1`, the AC50 is 10 µM (active).
With `CCn1c(C)nc2c1C(=O)c1ccccc1C2=O`, the AC50 was 0.447 µM (active).
With `C/C(=N/NC1=NCCN1)c1cn(C2=NCCN2)nc1C`, the activity, negative = inhibition was -13.9% [at 2.29 µM].
As to `Cn1c(=O)n2n(c1=O)[C@H]1[C@H](O)[C@H]3O[C@H]3C(=O)[C@H]1CC2`, the activity, negative = inhibition was -12.9% [at 11.4 µM].
For the compound `COc1ccc2[nH]cc(CCNc3ncnc4ccc(-c5ccc6c(c5)OCO6)cc34)c2c1`, the AC50 was 0.631 µM (active).
Turning to `O=C(NCc1cccnc1)[C@@H]1[C@@H](C(=O)O)[C@H]2CC[C@@H]1O2`, the activity, negative = inhibition was -11% [at 11.4 µM].
For the compound `COCCn1c(=O)c(-c2ccc(Cl)cc2)nc2cnc(N(C)C)nc21`, the AC50 is 1 µM (active).
Take `CCOc1cc(CC(=O)N[C@@H](CC(C)C)c2ccccc2N2CCCCC2)ccc1C(=O)O`: the activity, negative = inhibition was 1.45% [at 25.6 µM].
Consider `O=C(c1ccncc1)N1CCC2(CCCN(C(c3ccccc3)c3ccccc3)C2)CC1`, for which the AC50 is 0.2 µM (active).
In the case of `COc1cc2ccc([C@H](C)NCC#N)cc2cc1OC`, the AC50 was 0.501 µM (active).
For `COc1ccc([N+](=O)[O-])cc1COc1ccc2c(-c3ccccc3)cc(=O)oc2c1`, the AC50 result is “inactive”.
Take `COc1cccc(-c2ccc3ncnc(N4CCOCC4)c3c2)c1`: the AC50 was 1 µM (active).
For `N#Cc1cccc(NC(=O)N2CCC3(CC2)CCN(C(=O)c2csnn2)CC3)c1`, the AC50 result is “inactive”.

The AC50 is the concentration giving half of the maximal activity seen.
